# Assay results from PubChem BioAssay (NCI).
# The panel holds about 83,000 compounds, 20% with a hit somewhere; the sample as a whole holds those more often.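 Single-concentration screen, 48 h exposure, 96-well plates. Endpoint: percent growth. Below 10 = active.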 Active and inactive are the calls of the source. Where a SMILES comes first, the peptide text is derived from it. Bridges are numbered along the chain shown (N, C = ends). [ ]: non-standard residue; d: D form. The star is where a group is joined. ξ: configuration not given here. ξNMePhe(4-NMe2) = CNC(Cc1ccc(N(C)C)cc1)C(=O)O; Picolinoyl(3-OH) = O=C(c1ncccc1O)*; ξPip(4-oxo) = O=C1CCNC(C(=O)O)C1; Phg = N[CH](C(=O)O)c1ccccc1; Abu = CC[CH](N)C(=O)O
# Tested on: SK-MEL-2 melanoma
# Assay: NCI-60 one-dose screen, 48 h (100 = growth as untreated, 0 = no growth, -100 = all killed)
# Conditions: 10 µM
# Procedure: Growth inhibition of the SK-MEL-2 human tumor cell line is measured as a screen for anti-cancer activity. Cells are grown in 96 well plates and exposed to the test compound for 48 hours. Compounds are tested at a single concentration, which is 10^-5 M for most compounds. The reported endpoint is percent growth (GI% or GIPRCNT), where numbers from 0 - 100% represent growth inhibition, and numbers from -100% - 0 represent cell death. For example, a value of 40 represents 60% growth inhibition. A value of 0 means no net growth occurred over the course of the experiment. A value of -40 indicates 40% of cells at the beginning of the experiment died by the end of the experiment. A value of -100 means all cells are dead at the end of the experiment.
# NCI-60 Human Tumor Cell Lines Screen was performed using the standard one-dose NCI protocol, which is described in more detail at https://dtp.cancer.gov/discovery_development/nci-60/default.htm.
# Compounds with GIPRCNT values below 10 were considered active. Activity score was based on GIPRCNT using the following formula: […]
# Score is 0 for GIPRCNT values of 100 or above, 50 for GIPRCNT values of 0, and 100 for GIPRCNT values of -100.
row,Structure (SMILES),growth
1,CCCCC1(CC)COC(CCC)OC1 (stereo not given),104% (inactive)
2,C=CC[N+](C)(C)C,111% (inactive)
3,C[C@@H](c1ccccc1)[C@@H](C(=O)O)c1ccccc1,99.5% (inactive)
4,O=C1C=CC(=O)N1c1ccc(I)cc1Cl,114% (inactive)
5,CC1(C)N=C(N)N=C(N)N1c1ccc(Cl)cc1,71% (inactive)
6,Cc1cc(=O)cc(C)n1-c1ccccc1,104% (inactive)
7,Cc1ccc(C)n1-c1ccsc1C(=O)NNC(=O)CCl,91.2% (inactive)
8,S=c1[nH]ccn1-c1ccccc1Cl,118% (inactive)
9,O=C(O)c1cccc([N+](=O)[O-])c1,112% (inactive)
10,CCCCC(O)c1ccccc1 (stereo not given),109% (inactive)
11,CCCOC(=O)C(O)c1ccccc1 (stereo not given),106% (inactive)
12,C=CCCCCCCCCCOC(C)=O,98.5% (inactive)
13,COc1ccc(C(=O)C(Br)C(Br)C(=O)O)cc1 (stereo not given),94% (inactive)
14,c1ccc(/C(=N\N=C(/c2ccccc2)c2cccs2)c2cccs2)cc1,89.1% (inactive)
15,CC1(C(N)=O)CCC(C(=O)O)C1(C)C (stereo not given),104% (inactive)
16,O=[N+]([O-])c1ccc(N=Nc2ccc(O)c3ccccc23)cc1,43.2% (inactive)
17,c1ccc2c(N3CCCCC3)ncnc2c1,92.6% (inactive)
18,CC(C)(O)C#CC#CC(C)(C)O,103% (inactive)
19,c1cc[n+](C2c3ccccc3C([n+]3ccccc3)c3ccccc32)cc1 (stereo not given),92.8% (inactive)
20,CCC1NC(=O)C(NC(=O)c2ncccc2O)C(C)OC(=O)C(c2ccccc2)NC(=O)C2CC(=O)CCN2C(=O)C(Cc2ccc(N(C)C)cc2)N(C)C(=O)C2CCCN2C1=O (stereo not given) (tested in a mixture with another compound) ({Picolinoyl(3-OH)}-T[Abu]P[ξNMePhe(4-NMe2)][ξPip(4-oxo)][Phg]; ester 1-C; configuration not given here),95.9% (inactive)

row,Structure (SMILES),growth
1,CCCCCCCCCCC1CO1 (stereo not given),118% (inactive)
2,O=C(O)CCCC(=O)O,106% (inactive)
3,CC(=O)Cc1ccc(-c2ccccc2)cc1,102% (inactive)
4,c1ncc2[nH]cnc2n1,84.6% (inactive)
5,Cc1cc(C(C)(C)C)cc(C)c1Br,105% (inactive)
6,COC(=O)C(O)c1ccccc1 (stereo not given),103% (inactive)
7,O=S(=O)(Cc1ccccc1)c1ccccc1,114% (inactive)
8,COC(=O)/C=C\C(=O)OC,114% (inactive)
9,O=C(c1ccccc1)C1CCC1,96.7% (inactive)
10,N#CC1(Nc2ccc3c4c(cccc24)CC3)CCCCC1,90.3% (inactive)
11,CN(C)CCC(=O)c1ccc(O)cc1,107% (inactive)
12,N#CCCc1ccc(O)cc1,104% (inactive)
13,Nc1nc(OCc2ccccc2)c2[nH]cnc2n1,107% (inactive)
14,NCCC(=O)c1ccc(Cl)cc1,101% (inactive)
15,COc1cccc(O)c1O,72.4% (inactive)
16,Cc1cc(N)ccc1-c1ccc(N)cc1C,86.3% (inactive)
17,C/C(=N/NC(N)=O)c1ccco1,108% (inactive)
18,COc1cc(CCN=Cc2ccccc2O)c([N+](=O)[O-])cc1OC,102% (inactive)
19,Cc1ccc(C)n1-c1ccsc1C(=O)NNC(=O)C(Cl)Cl,106% (inactive)
20,O=c1cc(-c2ccccc2)nc2cc(-c3ccco3)[nH]n12,102% (inactive)
